Laboratory results published in PubChem BioAssay.
Activity calls are given as the source filed them.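 Rule for the calls, unless noted: active = compounds whose cell count with miR-34 switched on is under 0.7 times the count with it off; inactive = the rest.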

Legend:
[1] = viability loss with induced miR-34 in A549 – imaging, A549 dox-inducible miR-34, nuclei and caspase counts, primary screen (AID 1347080); details: A549 miR-34 inducible, Hoechst nuclei count, 48 h
[2] = MELAS cybrid and Rieske KO viability enhancers – cell-based, MELAS cybrids, Rieske KO mouse fibroblasts, CellTiter-Glo, primary screen (AID 1508586;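 active = mean z-score across replicates of 1.96 or higher in either the MELAS or the Rieske mutant cell line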;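 note: z relative to plate mean and SD of compound and empty wells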); details: low glucose
[3] = stronger effect = lower value, cell number ratio, induced over uninduced
[4] = measured here: relative caspase fold change +Dox/-Dox
[5] = measured here: total cells with miR-34 induction, stronger effect = lower value
[6] = measured here: total cells without miR-34 induction
[7] = MELAS cybrid survival, CellTiter-Glo 48 h, stronger effect = higher value
[8] = Rieske KO mouse fibroblast survival, CellTiter-Glo 72 h
Note: test concentration not given here.

| Structure (SMILES) | fold change [1, 3] | fold change [1, 4] | cell count [1, 5] | cell count [1, 6] | z-score [2, 7] | z-score [2, 8] |
| --- | --- | --- | --- | --- | --- | --- |
| Cc1ccc(C2OC(CO)C(O)C(O)C2O)cc1Cc1ccc(-c2ccc(F)cc2)s1 (stereo not given) | 0.902 (inactive) | 0.772 | 9160 | 10100 | -0.448 (inactive) | 0.478 |
| C=C1c2cccc(O)c2C(O)=C2C(=O)[C@]3(O)C(O)=C(C(N)=O)C(=O)C(N(C)C)[C@@H]3C(O)[C@H]12 (stereo not given in full) | 0.858 (inactive) | 1.09 | 7630 | 8890 | 5.63 (active) | 0.965 |
| O=NO | 0.914 (inactive) | 1.01 | 8730 | 9550 | -0.254 (inactive) | -0.15 |
| Nc1nc(CC(=O)Nc2ccc(CCNCC(O)c3ccccc3)cc2)cs1 (stereo not given) | 0.898 (inactive) | 1.03 | 8660 | 9650 | -0.0817 (inactive) | -0.148 |
| CCC(=O)O[C@@]1(C(=O)CCl)C(C)C[C@H]2[C@@H]3CC(F)C4=CC(=O)C=C[C@]4(C)[C@]3(F)C(O)C[C@@]21C (stereo not given in full) | 0.853 (inactive) | 0.626 | 4930 | 5780 | -0.347 (inactive) | -0.183 |
| C[C@]12C[C@@]3(O)O[C@@H](O1)[C@]1(COC(=O)c4ccccc4)[C@H]3C[C@@]12OC1OC(CO)C(O)C(O)C1O (stereo not given in full) | 0.87 (inactive) | 0.575 | 8970 | 10300 | -0.445 (inactive) | -0.113 |
| CC(=O)Nc1nc2c(Oc3cc(-c4ccc(C(F)(F)F)cc4)ncn3)cccc2s1 | 0.981 (inactive) | 0.45 | 8510 | 8670 | -0.457 (inactive) | -0.29 |
| COc1cc(OC)c(C=CS(=O)(=O)Cc2ccc(OC)c(NCC(=O)O)c2)c(OC)c1 | 1.02 (inactive) | 0.641 | 1610 | 1580 | 0.468 (inactive) | -0.375 |
| Cc1ccc(S(=O)(=O)n2c(N)nc3ccccc32)cc1 | 1.01 (inactive) | 0.588 | 6490 | 6440 | -0.425 (inactive) | -0.074 |
| CC(C)c1nc(CN(C)C(=O)NC(CCN2CCOCC2)C(=O)NC(CCC(Cc2ccccc2)NC(=O)OCc2cncs2)Cc2ccccc2)cs1 (stereo not given) | 0.977 (inactive) | 0.47 | 5730 | 5860 | -0.312 (inactive) | -0.261 |
| C[C@]12C=CC(=O)C=C1CC[C@@H]1[C@H]2C(O)C[C@@]2(C)[C@H]1CC[C@@]2(O)C(=O)CO (stereo not given in full) | 0.833 (inactive) | 1.24 | 4970 | 5970 | -0.42 (inactive) | -1.24 |
| N#CC(=C(N)Sc1ccc(N)cc1)c1ccccc1C(F)(F)F | 0.906 (inactive) | 0.881 | 4690 | 5170 | -0.31 (inactive) | 0.82 |
| CCC(C)(C)c1ccc(CC(C)CN2CC(C)OC(C)C2)cc1 (stereo not given) | 0.944 (inactive) | 0.765 | 8210 | 8700 | -0.433 (inactive) | 0.477 |
| COc1ccc2cc1Oc1ccc(cc1)C[C@@H]1c3c(cc4c(c3Oc3cc5c(cc3OC)CCN(C)[C@@H]5C2)OCO4)CCN1C | 0.966 (inactive) | 1.15 | 4290 | 4440 | -0.206 (inactive) | -0.161 |
| OCC(CO)NC1C[C@@](O)(CO)C(O)C(O)C1O (stereo not given in full) | 0.838 (inactive) | 1.1 | 8490 | 10100 | -0.052 (inactive) | -0.122 |
| CC1C[C@@H]2[C@@H](C(O)C[C@@]3(C)[C@H]2CC[C@@]3(O)C(=O)CO)[C@@]2(C)C=CC(=O)C=C12 (stereo not given in full) | 0.787 (inactive) | 1.42 | 5500 | 6980 | -0.489 (inactive) | -0.516 |
| CCOC(=O)C(N)Cc1ccc(-c2cc(OC(c3ccc(Cl)cc3-n3ccc(C)n3)C(F)(F)F)nc(N)n2)cc1 (stereo not given) | 0.982 (inactive) | 0.783 | 8120 | 8260 | 0.073 (inactive) | 0.184 |
| COc1cc2c(c(OC)c1OC)-c1c(cc3c(c1OC)OCO3)CC(C)C(C)C2 (stereo not given) | 0.915 (inactive) | 1.02 | 7770 | 8490 | -0.0751 (inactive) | -0.149 |
| CCN1C(=CC(C)=O)Sc2ccc(OC)cc21 | 0.889 (inactive) | 0.354 | 6850 | 7700 | 0.342 (inactive) | 1.67 |
| CC1(C)S[C@@H]2C(NC(=O)C(C(=O)O)c3ccccc3)C(=O)N2C1C(=O)O (stereo not given in full) | 0.89 (inactive) | 0.816 | 8430 | 9470 | -0.386 (inactive) | -0.157 |
| COc1cc2ncnc(Sc3nnc(C)s3)c2cc1OC | 0.954 (inactive) | 0.244 | 5380 | 5640 | 2.8 (active) | 1.21 |
| CC1=C(C(=O)OC2CCCCC2)C(c2ccc([N+](=O)[O-])cc2)C2=C(CC(C)(C)CC2=O)N1 (stereo not given) | 1.46 (inactive) | 0.547 | 1480 | 1010 | -0.282 (inactive) | -2.79 |
| COCCCOc1cc(CC(CC(N)C(O)CC(C(=O)NCC(C)(C)C(N)=O)C(C)C)C(C)C)ccc1OC (stereo not given) | 0.942 (inactive) | 0.734 | 7600 | 8060 | 0.18 (inactive) | -0.179 |

| Structure (SMILES) | fold change [1, 3] | fold change [1, 4] | cell count [1, 5] | cell count [1, 6] | z-score [2, 7] | z-score [2, 8] |
| --- | --- | --- | --- | --- | --- | --- |
| CC(C)CN(C[C@H](O)[C@@H](Cc1ccccc1)NC(=O)O[C@@H]1CO[C@H]2OCC[C@H]21)S(=O)(=O)c1ccc(N)cc1 | 0.938 (inactive) | 0.791 | 7440 | 7930 | -0.364 (inactive) | 0.28 |
| CC(=O)OC1C[C@@H]2CC[C@@H]3[C@@H](CC[C@]4(C)C(OC(C)=O)C([N+]5(C)CCCCC5)C[C@@H]34)[C@@]2(C)CC1N1CCCCC1 (stereo not given in full) | 0.894 (inactive) | 1.12 | 8090 | 9050 | -0.47 (inactive) | -0.53 |
| Cc1[nH]nc2ccc(-c3cncc(OCC(N)Cc4ccccc4)c3)cc12 (stereo not given) | 1.1 (inactive) | 0.572 | 1470 | 1330 | 1.05 (inactive) | -3.52 |
| CCC(C)[C@H]1O[C@]2(CCC1C)CC1C[C@@H](CC=C(C)C(O[C@H]3CC(OC)C(O[C@H]4CC(OC)C(O)C(C)O4)C(C)O3)C(C)C=CC=C3CO[C@@H]4C(O)C(C)=C[C@H](C(=O)O1)[C@]34O)O2 (stereo not given in full) | 1.18 (inactive) | 0.443 | 3750 | 3170 | -0.0305 (inactive) | 0.298 |
| O=C(c1ccc(F)cc1)N1CCCC(c2nc(-c3ccc(F)cc3)no2)C1 (stereo not given) | 0.877 (inactive) | 0.718 | 8270 | 9420 | -0.287 (inactive) | -0.496 |
| CNC(=O)C(Cc1ccccc1)NC(=O)C(CC(C)C)C(CSc1cccs1)C(=O)NO (stereo not given) | 0.843 (inactive) | 0.442 | 6630 | 7870 | 0.43 (inactive) | 1.14 |
| CN(C)C(=O)C(O)C(Cc1ccccc1)NC(=O)c1cc2cc(Cl)ccc2[nH]1 (stereo not given) | 0.959 (inactive) | 0.88 | 8860 | 9230 | -0.337 (inactive) | 0.715 |
| CCCCCOC(=O)Nc1nc(=O)n(C2OC(C)C(O)C2O)cc1F (stereo not given) | 0.881 (inactive) | 1.03 | 6790 | 7710 | -0.294 (inactive) | 0.792 |
| CCc1cc2c(cc1CC)CC(NCC(O)c1ccc(O)c3[nH]c(=O)ccc13)C2 (stereo not given) | 1.01 (inactive) | 0.491 | 7460 | 7410 | -0.199 (inactive) | -0.118 |
| COc1cc(C2c3cc4c(cc3C(O[C@@H]3O[C@@H]5COC(C)O[C@H]5C(O)C3O)[C@H]3COC(=O)[C@H]23)OCO4)cc(OC)c1O (stereo not given in full) | 0.94 (inactive) | 1.28 | 2100 | 2240 | -0.7 (inactive) | -0.559 |
| Cc1ccccc1CN1C2=NCCN2C(=O)C2=C1CCN(Cc1ccccc1)C2 | 0.955 (inactive) | 0.31 | 8710 | 9120 | -0.516 (inactive) | 0.0586 |
| C=C1C(=O)[C@@]23C(O)[C@H]1CCC2[C@]12CO[C@]3(O)C(O)[C@@H]1C(C)(C)CCC2O (stereo not given in full) | 0.94 (inactive) | 0.647 | 8410 | 8940 | -0.553 (inactive) | -0.438 |
| C=C1C(=O)OC2C=C(C)CCC=C(C)CCC12 (stereo not given) | 0.92 (inactive) | 0.847 | 7130 | 7760 | -0.398 (inactive) | -0.0875 |
| CC(C)c1c(C(=O)Nc2ccccc2)c(-c2ccccc2)c(-c2ccc(F)cc2)n1CCC(O)CC(O)CC(=O)O (stereo not given) | 1.21 (inactive) | 0.989 | 5220 | 4330 | 0.917 (inactive) | -1.34 |
| OC(COc1cccc2ncccc12)CN1CCN(C2c3ccccc3C3C(c4ccccc42)C3(F)F)CC1 (stereo not given) | 1.04 (inactive) | 0.683 | 5300 | 5090 | -0.428 (inactive) | 0.74 |
| CCC(NC(=O)C(C)NC)C(=O)N1CC(O)CC1Cc1c(-c2[nH]c3cc(F)ccc3c2CC2CC(O)CN2C(=O)C(CC)NC(=O)C(C)NC)[nH]c2cc(F)ccc12 (stereo not given) | 0.946 (inactive) | 0.86 | 9020 | 9540 | -0.425 (inactive) | -0.265 |
| CC1CCN(CCC2CCCN2S(=O)(=O)c2cccc(O)c2)CC1 (stereo not given) | 0.96 (inactive) | 0.546 | 7750 | 8080 | -0.371 (inactive) | -0.0766 |
| COC1CC2CCC(C)[C@@](O)(O2)C(=O)C(=O)N2CCCCC2C(=O)OC(C(C)CC2CCC(O)C(OC)C2)CC(=O)C(C)C=C(C)C(O)C(OC)C(=O)C(C)CC(C)C=CC=CC=C1C (stereo not given in full) | 0.994 (inactive) | 1.19 | 4070 | 4090 | 0.132 | 2.33 |
| CCCC(Nc1nc(-c2ccc(NC(=O)NCC)c(OC)c2)ncc1C)c1cccnc1 (stereo not given) | 1.06 (inactive) | 0.656 | 1450 | 1370 | 2.93 (active) | -1.09 |
| O=C(O)C1=CC(O)C(O)C(O)C1 (stereo not given) | 0.975 (inactive) | 0.723 | 9710 | 9960 | -0.355 (inactive) | 0.667 |
| CCOC(=O)C(CCc1ccccc1)NC1CCCN2CCCC(C(=O)O)N2C1=O (stereo not given) | 0.927 (inactive) | 0.673 | 7550 | 8150 | -0.275 (inactive) | -0.0266 |
| COc1cc(CCc2cc(NC(=O)c3ccc(N4CC(C)NC(C)C4)cc3)n[nH]2)cc(OC)c1 (stereo not given) | 0.767 (inactive) | 0.948 | 4590 | 5980 | -0.509 (inactive) | -1.9 |
